According to PubChem BioAssay AID1159580 (chemical genetic matrix, 2015):
Screen size: about 5,500 compounds; about 2,000 (36%) were called active. Another 18% or so got no clear call; they are omitted. Cut-off read from the data, not from the text of the source: active = normalized growth mostly below about 0.91 (no sharp cut-off); inconclusive = no clear call, values can overlap the other calls; inactive = mostly above about 0.92. The list shows a part of the results.

Test: chemical genetic growth profiling, strain panel (AID 1159580);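 note: tested at 20 µM; growth read once vehicle control cultures reached saturation at 30 °C; 1 = growth at the plate median or of vehicle wells; lower values mean less growth of the strain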
Details: growth OD

Measured: normalized growth

NC(=O)c1ccc([N+](=O)[O-])cc1Cl
inactive: S. cerevisiae deletion strains, locus YKL009W, strain mrt4, hits give low values 0.977 | S. cerevisiae deletion strains, locus YKL068W, hits give low values 0.977 | S. cerevisiae deletion strains, locus YKL085W, strain MDH1 (second series), hits give low values 0.98 | S. cerevisiae deletion strains, locus YKL085W, strain MDH1, hits give low values 0.98 | S. cerevisiae deletion strains, locus YKL160W, strain elf1, hits give low values 1.03 | S. cerevisiae deletion strains, locus YKL190W, strain CNB1, hits give low values 0.968 | S. cerevisiae deletion strains, locus YKR001C, strain vps1, hits give low values 0.969 | S. cerevisiae deletion strains, locus YKR026C, strain gcn3, hits give low values 0.981 | S. cerevisiae deletion strains, locus YKR091W, strain srl3, hits give low values 0.977 | S. cerevisiae deletion strains, locus YLL001W, strain dnm1, hits give low values 1 | S. cerevisiae deletion strains, locus YLL026W, hits give low values 1.01 | S. cerevisiae deletion strains, locus YLL041C, strain sdh2, hits give low values 0.982 | S. cerevisiae deletion strains, locus YLR027C, strain aat2, hits give low values 1.01 | S. cerevisiae deletion strains, locus YLR039C, strain RIC1, hits give low values 0.927 | S. cerevisiae deletion strains, locus YLR058C, strain SHM2, hits give low values 0.963 | S. cerevisiae deletion strains, locus YLR102C, strain apc9, hits give low values 0.971 | S. cerevisiae deletion strains, locus YLR113W, strain HOG1, hits give low values 0.961 | S. cerevisiae deletion strains, locus YLR221C, strain rsa3, hits give low values 0.956 | S. cerevisiae deletion strains, locus YLR258W, strain gsy2, hits give low values 0.956 | S. cerevisiae deletion strains, locus YLR262C, strain YPT6 (second series), hits give low values 0.991 | S. cerevisiae deletion strains, locus YLR262C, strain YPT6, hits give low values 0.838 | S. cerevisiae deletion strains, locus YLR268W, strain sec22, hits give low values 0.961 | S. cerevisiae deletion strains, locus YLR320W, strain mms22, hits give low values 0.965 | S. cerevisiae deletion strains, locus YLR330W, strain CHS5, hits give low values 0.98 | S. cerevisiae deletion strains, locus YLR342W, strain FKS1 (second series), hits give low values 1 | S. cerevisiae deletion strains, locus YLR342W, strain FKS1, hits give low values 1 | S. cerevisiae deletion strains, locus YLR357W, strain rsc2, hits give low values 0.965 | S. cerevisiae deletion strains, locus YLR370C, strain arc18, hits give low values 0.972 | S. cerevisiae deletion strains, locus YLR371W, strain rom2, hits give low values 0.982 | S. cerevisiae deletion strains, locus YLR384C, strain iki3, hits give low values 0.992 | S. cerevisiae deletion strains, locus YLR418C, strain cdc73, hits give low values 0.949 | S. cerevisiae deletion strains, locus YML016C, strain PPZ1, hits give low values 0.98 | S. cerevisiae deletion strains, locus YML032C, strain rad52, hits give low values 0.999 | S. cerevisiae deletion strains, locus YML120C, strain ndi1, hits give low values 1 | S. cerevisiae deletion strains, locus YML124C, strain tub3, hits give low values 0.984 | S. cerevisiae deletion strains, locus YMR058W, strain fet3, hits give low values 0.977 | S. cerevisiae deletion strains, locus YMR078C, strain ctf18, hits give low values 0.977 | S. cerevisiae deletion strains, locus YMR125W, strain sto1, hits give low values 0.973 | S. cerevisiae deletion strains, locus YMR129W, hits give low values 0.975 | S. cerevisiae deletion strains, locus YMR205C, strain PFK2, hits give low values 1.01 | S. cerevisiae deletion strains, locus YMR223W, strain ubp8, hits give low values 0.988 | S. cerevisiae deletion strains, locus YMR231W, strain pep5, hits give low values 0.98 | S. cerevisiae deletion strains, locus YMR263W, strain SAP30, hits give low values 0.968 | S. cerevisiae deletion strains, locus YMR307W, strain GAS1, hits give low values 0.891 | S. cerevisiae deletion strains, locus YNL067W, strain RPL9B, hits give low values 0.969 | S. cerevisiae deletion strains, locus YNL071W, strain lat1, hits give low values 0.974 | S. cerevisiae deletion strains, locus YNL128W, strain TEP1, hits give low values 0.972 | S. cerevisiae deletion strains, locus YNL153C, strain GIM3, hits give low values 0.964 | S. cerevisiae deletion strains, locus YNL183C, strain NPR1, hits give low values 0.895 | S. cerevisiae deletion strains, locus YNL209W, strain ssb2, hits give low values 0.964 | S. cerevisiae deletion strains, locus YNL233W, strain BNI4, hits give low values 0.982 | S. cerevisiae deletion strains, locus YNL248C, strain rpa49, hits give low values 0.931 | S. cerevisiae deletion strains, locus YNL250W, strain rad50, hits give low values 0.971 | S. cerevisiae deletion strains, locus YNL271C, strain bni1, hits give low values 0.981 | S. cerevisiae deletion strains, locus YNL298W, strain CLA4, hits give low values 0.98 | S. cerevisiae deletion strains, locus YNL307C, strain MCK1, hits give low values 0.989 | S. cerevisiae deletion strains, locus YNL322C, strain KRE1 (second series), hits give low values 0.983 | S. cerevisiae deletion strains, locus YNL322C, strain KRE1, hits give low values 0.981 | S. cerevisiae deletion strains, locus YNR049C, strain mso1, hits give low values 0.97 | S. cerevisiae deletion strains, locus YNR052C, strain pop2, hits give low values 0.978 | S. cerevisiae deletion strains, locus YOL006C, strain TOP1, hits give low values 0.886 | S. cerevisiae deletion strains, locus YOL012C, strain htz1 0.79 | S. cerevisiae deletion strains, locus YOL147C, strain pex11, hits give low values 0.98 | S. cerevisiae deletion strains, locus YOR001W, strain rrp6, hits give low values 1 | S. cerevisiae deletion strains, locus YOR061W, strain CKA2, hits give low values 0.951 | S. cerevisiae deletion strains, locus YOR069W, strain VPS5, hits give low values 0.993 | S. cerevisiae deletion strains, locus YOR070C, strain gyp1, hits give low values 0.972 | S. cerevisiae deletion strains, locus YOR080W, strain dia2, hits give low values 0.999 | S. cerevisiae deletion strains, locus YOR083W, strain WHI5, hits give low values 0.989 | S. cerevisiae deletion strains, locus YOR106W, strain vam3, hits give low values 0.987 | S. cerevisiae deletion strains, locus YOR136W, strain idh2, hits give low values 0.99 | S. cerevisiae deletion strains, locus YOR144C, strain elg1, hits give low values 0.991 | S. cerevisiae deletion strains, locus YOR184W, strain ser1, hits give low values 0.982 | S. cerevisiae deletion strains, locus YOR231W, strain MKK1, hits give low values 0.956 | S. cerevisiae deletion strains, locus YOR265W, strain rbl2, hits give low values 0.985 | S. cerevisiae deletion strains, locus YOR270C, strain vph1, hits give low values 0.929 | S. cerevisiae deletion strains, locus YOR290C, strain snf2, hits give low values 0.915 | S. cerevisiae deletion strains, locus YOR316C, strain cot1, hits give low values 0.962 | S. cerevisiae deletion strains, locus YPL051W, strain arl3, hits give low values 0.988 | S. cerevisiae deletion strains, locus YPL055C, strain LGE1, hits give low values 0.941 | S. cerevisiae deletion strains, locus YPL078C, strain atp4, hits give low values 1.02 | S. cerevisiae deletion strains, locus YPL106C, strain sse1, hits give low values 0.957 | S. cerevisiae deletion strains, locus YPL240C, strain hsp82, hits give low values 0.986 | S. cerevisiae deletion strains, locus YPL241C, strain CIN2, hits give low values 1.01 | S. cerevisiae deletion strains, locus YPL256C, strain CLN2, hits give low values 0.941 | S. cerevisiae deletion strains, locus YPR119W, strain clb2, hits give low values 0.986 | S. cerevisiae deletion strains, locus YPR141C, strain kar3, hits give low values 0.955 | S. cerevisiae deletion strains, locus YPR163C, strain tif3, hits give low values 0.989 | S. cerevisiae deletion strains, locus YPR167C, strain met16, hits give low values 0.962 | S. cerevisiae deletion strains, strain wtn01, hits give low values 0.969 | S. cerevisiae strains, strain wild type, hits give low values 0.981
